# From PubChem BioAssay
# Sfp PPTase inh: blocks B. subtilis Sfp PPTase activity; hit rate 3.5% among 310,000; Q9F4F7; Potency, µM, for inactives: largest response in the series, negative = inhibition, most hits filed as inhibitors; Biochemical Sfp PPTase activity, qHTS;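 note: the enzyme is Sfp with the accession as filed and its product quenches rhodamine fluorescence; 0% = enzyme reaction without inhibitor and -100% = no enzyme wells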
#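 With Hepes-Na pH 7.6 buffer containing 10 mM MgCl2, Sfp (15 nM) modified BHQ-2-YbbR (12.5 uM) using rhodamine-CoA (5 uM). Two reads 30 minutes apart at 525/598 nm yielded each well's rate.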
# PINK1 expr mod: changes PINK1 expression; PINK1 immunofluorescence, high-content cytometry, 24 h; Potency, µM (doses to about 76.6 µM), for inactives: at the highest dose activation (PINK1 increase), usual class: activators; hit rate 0.2% among 410,000; active = well fitted activation curve with a large enough effect; inconclusive = small, poorly fitted or top-dose-only effect; cell line not stated here; note: % of control where 0% means no effect; nearly all actives have a fitted effect of over 65% in size
#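 PINK1 protein, normally rapidly degraded, was detected by immunofluorescence after 24 hour compound treatment of a stable cell line. Titration data (5 concentrations) came from laser-scanning cytometry, with CCCP-treated wells as controls.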
# Epigenetic reg: derepresses silenced GFP reporter in murine cells; hit rate 0.2% among 280,000; Potency, µM (highest dose often 53.9 µM), for inactives: at the highest dose GFP activation, actives largely listed as activators; murine LDR cells, GFP reporter derepression, 30 h; note: % of control where 0% means no effect; nearly all actives have a fitted effect of over 60% in size
#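 Murine LDR cells carrying a silenced, genomically integrated CMV-driven GFP reporter were exposed to compound for 30 hours at 37 C. After PBS washes, GFP-positive cells (20–120 um objects) were counted by laser-scanning microplate cytometry.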
# ClpP mod: qHTS Assay for Activators of ClpP | purified B. subtilis ClpP, FRET peptide cleavage, 20 min | Potency, µM (doses to about 57.5 µM), inactives show at the highest dose activity change, negative = active | hit rate 1.9% among 340,000 | AID 651965, 2013; active = well fitted falling curve with a large enough effect; inconclusive = small, poorly fitted or top-dose-only effect; inactive = no such curve, though single readings can be large or run the other way; note: the source files actives as falling curves though it sought activators and does not explain the sign; nearly all actives have a fitted effect of over 65% in size
# Target sequence (P80244 whole entry, looked up): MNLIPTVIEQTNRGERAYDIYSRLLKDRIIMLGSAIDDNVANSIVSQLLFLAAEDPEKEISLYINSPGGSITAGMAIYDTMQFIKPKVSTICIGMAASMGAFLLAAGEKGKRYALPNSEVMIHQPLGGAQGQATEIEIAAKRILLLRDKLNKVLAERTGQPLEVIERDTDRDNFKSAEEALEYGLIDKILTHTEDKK
#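 Purified B. subtilis ClpP, 10 microg/mL final in Tris/HCl pH8 with KCl, BSA, glycerol and Tween-20, cleaved an Abz/nitrotyrosine-quenched decapeptide. Fluorescence (ex 320, em 430) was read at 0 and 20 min at room temperature. Delta was normalized to 5.8 microM ADEP and DMSO/no-enzyme controls.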
# RORg inh: blocks mouse ROR gamma transcriptional activity; P51450; Drosophila S2 Gal4-RORgamma UAS-luciferase reporter, 20 h; Potency, µM (titrated, usually from 53.6 µM), for inactives: at the top dose activity change, negative = inhibition, actives largely listed as inhibitors; hit rate 5.4% among 310,000; AID 2551; note: % is set by controls: 0 for no effect and ±100 for the full control effect; nearly all actives have a fitted effect of over 60% in size
# Target sequence (P51450 whole entry, looked up, the tested form may be a part): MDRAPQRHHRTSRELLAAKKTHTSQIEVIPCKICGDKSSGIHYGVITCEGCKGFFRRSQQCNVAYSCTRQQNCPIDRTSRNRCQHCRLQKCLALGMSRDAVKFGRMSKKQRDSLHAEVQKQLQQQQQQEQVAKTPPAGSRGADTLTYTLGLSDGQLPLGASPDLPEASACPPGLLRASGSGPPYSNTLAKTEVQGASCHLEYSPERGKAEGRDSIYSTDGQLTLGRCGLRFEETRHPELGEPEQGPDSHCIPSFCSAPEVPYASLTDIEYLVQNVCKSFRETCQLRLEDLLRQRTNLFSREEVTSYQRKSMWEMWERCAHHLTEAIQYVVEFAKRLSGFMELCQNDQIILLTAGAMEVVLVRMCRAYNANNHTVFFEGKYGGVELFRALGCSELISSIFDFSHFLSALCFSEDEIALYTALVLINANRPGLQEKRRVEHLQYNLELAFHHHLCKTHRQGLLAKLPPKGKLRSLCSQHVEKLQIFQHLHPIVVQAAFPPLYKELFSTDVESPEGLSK
#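 Compounds are pin-transferred onto Drosophila Schneider cells expressing a copper-inducible Gal4–ROR gamma transactivation domain fusion. After 1 hr, copper sulfate is added to 700 uM final; luciferase is read 20 hr later.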
# Gal4-VP16 FLuc: inhibits Gal4-VP16 luciferase reporter, ROR gamma counter-screen. Drosophila S2 Gal4-VP16 UAS-luciferase, luminescence, 20 h. hit rate 3.5% among 310,000. Potency, µM (top dose mostly 53.6 µM), inactives show at the highest dose activity, negative = inhibition, usual class: inhibitors;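 note: Gal4-VP16 expression switched on by copper sulfate through the metallothionein promoter; % is set by controls: 0 for no effect and ±100 for the full control effect; nearly all actives have a fitted effect of over 50% in size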
# * marks the source's active call; other numbers are inactive results; ? = inconclusive; · = not tested or not shown; ! = not active in a repeat; [ ] = remark or other dose. Sampled rows, rich in hits. Any-hit rate of the full collection: about 8.1%. Unless noted, calls come from the whole dose curve; as a rule, active = well fitted curve in the direction sought with a large enough effect; inconclusive = small, poorly fitted or top-dose-only effect, or another doubt; inactive = no such curve, though single readings can be large; an effect the other way counts as inactive or inconclusive. Potency is the fitted concentration of half-maximal effect.
SMILES,Sfp PPTase inh,PINK1 expr mod,Epigenetic reg,ClpP mod,RORg inh,Gal4-VP16 FLuc
COc1ccc(C(=O)NC(=S)N2CC(C)OC(C)C2)cc1 (centres undefined),16%,0%,-1%,-2%,5.6µM*,6.3µM*
COc1ccccc1NC(=O)N1CCC(CN2CCc3ccccc3C2)CC1,·,0%,-1%,2%,·,·
CCOc1cc(/C=N/NC(=O)c2cc(-c3cccc(OC)c3)n[nH]2)ccc1O,·,·,12%,·,·,·
Cc1cc2nc(N3CCC(NC(C)c4nc(-c5ccccn5)no4)CC3)nc(C)c2cc1C (centres undefined),·,0%,·,·,·,·
COc1cc2cc(/C=C/C(=O)c3ccco3)c(Cl)nc2cc1OC,?,-3%,?,-8%,?,7.9µM*
Cc1ccc2oc(-c3ccc(C)c(NC(=S)NC(=O)c4cccs4)c3)nc2c1,-23%,1%,4%,-5%,7.1µM*,7.1µM*
S=C(NCc1ccccc1)NCc1ccc(CNC(=S)NCc2ccccc2)cc1,9%,4%,6%,?,2%,3%
S=C(Nc1cccnc1)NC1CC2CCC1C2 (centres undefined),-1%,0%,·,1%,-6%,-5%
CCCOC(=S)N/C(=N\S(=O)(=O)c1ccccc1)c1ccccc1,16µM*,2%[38.3 µM],0%,-1%,?,-3%
COCCN(C(=S)Nc1c(C)cccc1C)C(C)c1cccs1 (centres undefined),3%,0%,-2%,1%,?,?
Cc1cccc(C(=O)NC(=S)Nc2ccc(Cc3ccncc3)cc2)c1,-29%,5%,0%,-2%,16µM*,?
CC(C)(C)c1ccc(C(=O)NCCN2CCOCC2)cc1,·,1%,·,-1%,·,·
CCCc1cc(=O)[nH]c(=S)[nH]1,50µM*!,1%,1%,0%,-1%,-8%
c1cc2c3c(cccc3c1)C(N1CCCCCC1)=N2,-18%,1%,-2%,75%,7.9µM*,?
COc1ccccc1C(=O)NC(=S)Nc1ccc(N2CCN(C(=O)c3ccco3)CC2)cc1,-13%,-1%,·,1%,-13%,10µM*
Cc1ccc(Cl)cc1NC(=O)c1sc2nc(-c3ccccc3)cn2c1C,·,1%,5%,0%,·,·
COC(=O)C1=NN(C(=O)c2cccc(Cl)c2)C(O)(C(C)(C)C)C1 (centres undefined),10%,5%,2%,1%,5µM*,?
C=CCNC(=S)NNC(=O)c1cc(O)ccc1O,16%,-2%,-7%,·,5%,-3%
CCOc1ccc(OCCCC(=O)Nc2nc3ccccc3[nH]2)cc1,10%,1%,2%,·,-39%,1%
COc1ccc(-c2cc(-c3ccccc3)nc(-c3ccc4c(c3)NC(=O)CO4)c2)cc1,10%,·,-1%,25µM*,-9%,-9%
O=C1CCC/C(=N/NC(=O)c2sc3ccccc3c2Cl)C1,-15%,13%,?,-2%,-40%,29%
CC(=O)c1ccc(N=Nc2ccc(C)cc2)cc1,0%,6%,1%,·,10µM*,?
COC(=O)c1c(-c2cccs2)csc1NC(=O)COc1ccc(C(C)C)cc1,·,-1%,-3%,28µM*,·,·
Cc1c(C(=O)N(C)C)sc2c1c(=O)n(-c1ccc(F)cc1)c(=O)n2Cc1ccccc1C#N,·,1%,0%,1%,·,·
N#Cc1c(NC(=O)c2nc3ncccn3n2)sc2c1CCCCC2,-22%,11%,-7%,-3%,?,-4%[0.365 µM]
SMILES,Sfp PPTase inh,PINK1 expr mod,Epigenetic reg,ClpP mod,RORg inh,Gal4-VP16 FLuc
CCCn1c(NCc2ccco2)nc2ccccc21,5%,-4%[38.3 µM],-1%,0%,0%,-8%
Oc1sc(C=Nc2ccc(F)cc2)c2ccccc12,14µM*,7%,?,-1%,6%,?
CCn1c(-c2csc(C(C)C)c2)n[nH]c1=S,-24%,0%,-1%,-7%,2.5µM*,13µM*
O=C(OCC#CCSc1nnc(-c2ccccc2)o1)c1cccs1,-2%,10%[38.3 µM],2%,-2%,29%,0%
COC(=O)c1[nH]c2ccc(Cl)cc2c1NC(=O)C1CC1,20%,11%,-1%,32µM*,25%,-3%
COc1ccc(/C=N/NC(=S)Nc2cc(S(=O)(=O)N3CCOCC3)ccc2N2CCOCC2)cc1O,-5%,6%,-1%,-5%,?,?
CC(c1ccon1)N(C)C(=O)c1cnn(-c2ncc3c(n2)-c2ccccc2CC3)c1C1CC1 (centres undefined),·,0%,·,·,·,·
O=C(N/N=C/c1cccnc1)c1cc(-c2cccs2)nc2ccccc12,26%,9%,0%,25µM*,21%,4%
CCOC(=O)c1sc(C)c2c1NC1(CCCCCC1)NC2=O,12%,3%,0%,?,-14%,-2%
Cc1c(NS(=O)(=O)c2ccc(C(C)(C)C)cc2)c(=O)n(-c2ccccc2)n1C,·,0%,-1%,0%,·,·
C=CCOc1cccc(C(=O)Nc2ncn[nH]2)c1,1%,0%,·,-2%,22µM*,?
COc1cccc(CNc2nc3ccccc3n2CCN2CCCCC2)c1OC,-12%,0%,0%,0%,19%,-15%
CC(C)C(C(=O)O)N1C(=O)/C(=C/C=C/c2ccco2)SC1=S (centres undefined),20µM*,-2%,-1%,-3%,11%,-12%
Cc1ccc(NC(=O)c2ccc(Cl)cc2Cl)c(C(=O)c2ccccc2)c1,·,4%,-1%,1%,·,·
O=C(O)c1ccc2cccnc2c1O,20µM*,5%,1%,·,14µM*,-20%
CN(c1ccccc1)S(=O)(=O)c1ccc(NC(=O)c2ccccc2)cc1,9%,0%,0%,-4%,?,-17%
CCOC(=O)N1CCC2(CC1)OC(=O)C(C)=C2C(=O)NCc1cccc(OC)c1,·,1%,-1%,1%,·,·
Cc1ccnc(NC(=O)CNC(=O)c2ccco2)c1,·,-2%,·,-1%,·,·
CC(=O)Nc1cccc(NC(=O)Nc2cccc3ccccc23)c1,0%,1%,·,?,0%,-3%
O=C(O)c1cc(N/N=C/c2ccc(N3CCOCC3)s2)ccc1Cl,56µM*,-1%,-1%,-4%,39%,-4%
